Assay in all cases: yeast three-hybrid, YBZ-1, SC-Leu-His + 0.5 mM 3-AT, 4 days
Settings in all cases: tags: N-Gal4 AD-HA kept; label: inside an RPR1-promoter hybrid RNA with tandem MS2 sites; ssRNA

The target of one experiment is PUM1 PUF domain R8-AWK (Homo sapiens, UniProt Q14671 828-1176, N1122A;Y1123W;Q1126K). The method, boiled down:
(§1)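 A centromeric plasmid in strain YBZ-1 co-expressed Pumilio-1 PUF domain libraries, randomized at the three base-contacting residues of each repeat, with matching RNA elements; the strain carries a LexA–MS2 coat fusion and a HIS3 reporter. After four days on SC-Leu (input) or SC-Leu-His + 0.5 mM 3-AT (selection), the repeat regions were PCR-amplified and Illumina-sequenced. The interaction score is the log change in variant frequency from input to selection, using log2 and a pseudocount of 1 where absent.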

The target of the next experiment is T1, PUM1 PUF domain R6-GYQ (Homo sapiens, UniProt Q14671 828-1176, N1043G).
T1 sequence: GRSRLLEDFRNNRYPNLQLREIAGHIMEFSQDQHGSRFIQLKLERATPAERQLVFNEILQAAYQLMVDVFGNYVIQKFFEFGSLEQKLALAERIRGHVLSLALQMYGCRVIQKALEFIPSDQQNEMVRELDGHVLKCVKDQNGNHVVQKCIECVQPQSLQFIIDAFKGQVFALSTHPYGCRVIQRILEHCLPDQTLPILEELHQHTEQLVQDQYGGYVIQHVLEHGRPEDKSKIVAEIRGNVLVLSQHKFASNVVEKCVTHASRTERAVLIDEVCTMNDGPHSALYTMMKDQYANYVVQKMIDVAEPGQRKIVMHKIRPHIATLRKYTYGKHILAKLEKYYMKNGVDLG
The method, boiled down: as §1

The target in another experiment is PUM1 PUF domain R3-LSV (Homo sapiens, UniProt Q14671 828-1176, C935L;R936S;Q939V). The method, boiled down:
as §1

A further experiment has as its target PUM1 PUF domain R1-RWS (Homo sapiens, UniProt Q14671 828-1176, S863R;R864W;Q867S). The procedure, abridged: as §1
The target in another experiment is PUM1 PUF domain R1-RGT (Homo sapiens, UniProt Q14671 828-1176, S863R;R864G;Q867T). The method, boiled down: as §1
For the next experiment, the target named is PUM1 PUF domain R1-MGR (Homo sapiens, UniProt Q14671 828-1176, S863M;R864G;Q867R). The procedure, abridged:
as §1

Another experiment concerns the target PUM1 PUF domain R5-SVG (Homo sapiens, UniProt Q14671 828-1176, C1007S;R1008V;Q1011G). The method, boiled down:
as §1

Another experiment addresses PUM1 PUF domain R5-RGG (Homo sapiens, UniProt Q14671 828-1176, C1007R;R1008G;Q1011G). The method, boiled down: as §1
For another experiment, the target named is PUM1 PUF domain R7-RGY (Homo sapiens, UniProt Q14671 828-1176, S1079R;N1080G;E1083Y). The procedure, abridged:
as §1

The target in the next experiment is PUM1 PUF domain R3-LWN (Homo sapiens, UniProt Q14671 828-1176, C935L;R936W;Q939N). The procedure, abridged:
as §1

Chain of PUM1 PUF domain R1-RGT (Q14671 828-1176 S863R/R864G/Q867T): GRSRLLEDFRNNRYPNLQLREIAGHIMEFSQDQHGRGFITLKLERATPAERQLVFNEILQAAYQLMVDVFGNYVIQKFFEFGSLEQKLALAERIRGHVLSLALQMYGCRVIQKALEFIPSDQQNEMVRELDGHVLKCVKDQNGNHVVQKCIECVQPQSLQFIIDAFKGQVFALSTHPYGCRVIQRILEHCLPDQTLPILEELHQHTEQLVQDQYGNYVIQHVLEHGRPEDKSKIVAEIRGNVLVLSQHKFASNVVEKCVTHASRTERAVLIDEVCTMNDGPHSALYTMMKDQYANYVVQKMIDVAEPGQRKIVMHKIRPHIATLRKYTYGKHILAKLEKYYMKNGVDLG
Chain of PUM1 PUF domain R1-RWS (Q14671 828-1176 S863R/R864W/Q867S): as the sequence (Q14671 828-1176 S863R/R864G/Q867T) above, with G37W, T40S counted along it

In the case of “GGCUAGAACUAGUGGAUCCCCCGGCGCCCGGCGGCUCGAGCCCGGGUAAGUGUAAAUAGUCUGCAUGCCGCCGGGCGCCAUGCCUGCAGGUCGACUCUAGAAAACAUG”, the binding signal with PUM1 PUF domain R8-AWK was 5.21 log2 enrichment (interaction score); in the experiment with PUM1 PUF domain R6-GYQ it was 3.62 log2 enrichment (interaction score).

Take “GGCUAGAACUAGUGGAUCCCCCGGCGCCCGGCGGCUCGAGCCCGGGUAAGUGUAAGUAGUCUGCAUGCCGCCGGGCGCCAUGCCUGCAGGUCGACUCUAGAAAACAUG”: in the experiment with PUM1 PUF domain R3-LSV, the binding signal was 3.37 log2 enrichment (interaction score).

Turning to “GGCUAGAACUAGUGGAUCCCCCGGCGCCCGGCGGCUCGAGCCCGGGUAAGUGUAAAUGGUCUGCAUGCCGCCGGGCGCCAUGCCUGCAGGUCGACUCUAGAAAACAUG”, the values for the binding signal with PUM1 PUF domain R1-RWS and in the experiment with PUM1 PUF domain R1-RGT were 1.65 log2 enrichment (interaction score) and 1.3 log2 enrichment (interaction score), respectively.

Consider “GGCUAGAACUAGUGGAUCCCCCGGCGCCCGGCGGCUCGAGCCCGGGUAAGUGUAAAUCGUCUGCAUGCCGCCGGGCGCCAUGCCUGCAGGUCGACUCUAGAAAACAUG”, for which the values for the binding signal with PUM1 PUF domain R1-RWS, with PUM1 PUF domain R1-MGR and in the experiment with PUM1 PUF domain R1-RGT were 2.83 log2 enrichment (interaction score), 1.49 log2 enrichment (interaction score) and 5.04 log2 enrichment (interaction score), respectively.

With “GGCUAGAACUAGUGGAUCCCCCGGCGCCCGGCGGCUCGAGCCCGGGUAAGUGUGAAUAGUCUGCAUGCCGCCGGGCGCCAUGCCUGCAGGUCGACUCUAGAAAACAUG”, the binding signal with PUM1 PUF domain R5-SVG is 2.82 log2 enrichment (interaction score).

Turning to “GGCUAGAACUAGUGGAUCCCCCGGCGCCCGGCGGCUCGAGCCCGGGUAAGUGUUAAUAGUCUGCAUGCCGCCGGGCGCCAUGCCUGCAGGUCGACUCUAGAAAACAUG”, the binding signal in the experiment with PUM1 PUF domain R5-RGG was 2.55 log2 enrichment (interaction score).

Regarding “GGCUAGAACUAGUGGAUCCCCCGGCGCCCGGCGGCUCGAGCCCGGGUAAGUUUAAAUAGUCUGCAUGCCGCCGGGCGCCAUGCCUGCAGGUCGACUCUAGAAAACAUG”, the binding signal with PUM1 PUF domain R7-RGY was 2.43 log2 enrichment (interaction score).

In the case of “GGCUAGAACUAGUGGAUCCCCCGGCGCCCGGCGGCUCGAGCCCGGGUAAGUGUCAAUAGUCUGCAUGCCGCCGGGCGCCAUGCCUGCAGGUCGACUCUAGAAAACAUG”, in the experiment with PUM1 PUF domain R5-RGG, the binding signal is 2.8 log2 enrichment (interaction score).

Turning to “GGCUAGAACUAGUGGAUCCCCCGGCGCCCGGCGGCUCGAGCCCGGGUAAGUGUAAUUAGUCUGCAUGCCGCCGGGCGCCAUGCCUGCAGGUCGACUCUAGAAAACAUG”, the binding signal was 2.26 log2 enrichment (interaction score) with PUM1 PUF domain R3-LSV and 4 log2 enrichment (interaction score) with PUM1 PUF domain R3-LWN.

As to “GGCUAGAACUAGUGGAUCCCCCGGCGCCCGGCGGCUCGAGCCCGGGUAAGCGUAAAUAGUCUGCAUGCCGCCGGGCGCCAUGCCUGCAGGUCGACUCUAGAAAACAUG”, the binding signal in the experiment with PUM1 PUF domain R8-AWK is 4.69 log2 enrichment (interaction score).

With “GGCUAGAACUAGUGGAUCCCCCGGCGCCCGGCGGCUCGAGCCCGGGUAAGUGUAAAUUGUCUGCAUGCCGCCGGGCGCCAUGCCUGCAGGUCGACUCUAGAAAACAUG”, the binding signal with PUM1 PUF domain R1-RWS was 3.86 log2 enrichment (interaction score); in the experiment with PUM1 PUF domain R1-MGR, 2.75 log2 enrichment (interaction score); with PUM1 PUF domain R1-RGT it was 4.56 log2 enrichment (interaction score).
